This note sets out measurements from PubChem BioAssay (NCATS).

Molecules are shown by their SMILES. Results filed as inconclusive are left out. Entries that show only a call come without a potency. Active and inactive are the calls of the source. Calls come from the whole dose curve; as a rule, active = well fitted inhibition curve with a large enough effect; inconclusive = small, poorly fitted or top-dose-only effect; inactive = no such curve, though single readings can be large or run the other way.
Potency is the fitted concentration of half-maximal effect.

A short description of this assay: qHTS Screen of the MIPE 4.0 Collection Against Ewings Sarcoma (EW8) (AID 1259255). Note: nearly all actives have a fitted effect of over 35% in size. The note with it: EW8 Ewing sarcoma viability, CellTiter-Glo, 48 h; series mostly up to 45.8 µM. The source says: There is a large unmet medical need for treatments for Ewing sarcoma, a pediatric sarcoma. We sought to identify compounds that inhibited Ewing sarcoma cells in vitro with the goal to then test promising drugs in two drug combinations in vitro to look for synergistic drug combinations. Promising combinations would then proceed to additional validation, including in vivo testing.
Using the NCATS developed oncology compound library called the Mechanism of Interrogation Plate (MIPE), four Ewing sarcoma cell lines were evaluated (TC32, TC71, RDES, EW8). Compounds, in a 12-point titration series, were incubated with cells for 48 hours and the read out was cell viability (CellTiter-Glo from Promega). These initial experiments were used to select appropriate concentrations of each single agent for subsequent two-drug matrix combinations such that the concentrations in the matrices would span both activity and non-activity.
Cells, in the log phase of growth, were seeded in 5 uL of RPMI plus 5% FBS, […] L-glutamine, 100 U/ml penicillin and 100 ug/ml streptomycin into 1536-well solid-bottom white tissue culture treated Greiner Bio One Plates (789173-F) using a MultiDrop Combi (Thermofisher Scientific) dispenser and a small sterile cassette. One column was media alone to be used as a :"no cells" control. The plates were then covered with sterilized stainless steel gasketed lids from Kalypsys. After allowing cells to attach for 4 hours, 23 nL of test compound or control (negative control DMSO and positive control 9.2 uM Bortezomib-final) were added from a 1536-well polypropylene compound source plate to each well using a 1536 head pin tool from Kalypsys. Cells were then incubated for 48 hours at 37C, 95% relative humidity and 5% CO2. After 48 hours, plates were removed from the incubator and 3 uL of CellTiter-Glo (Promega) was added using an Aurora Flying Reagent Dispenser Bioraptor. Plates were incubated at room temperature for 10 minutes prior to reading the luminescence on the Viewlux (PerkinElmer). The relative luciferase units are used to calculate the percent activity using the activity of DMSO in the cells and no cells columns for normalization of no inhibition and full inhibition respectively.
A general note: qHTS replaces the single test concentration by a dilution series.
With `CC(C)[C@]12O[C@@H]1[C@@H]1O[C@]13[C@]1(O[C@H]1C[C@@H]1C4=C(CC[C@@]13C)C(=O)OC4)[C@H]2O`, the Potency result is “inactive”.
For `C=CCON=C(C[C@H]1O[C@@H]2O[C@]3(C)CC[C@@H]4[C@H](C)CC[C@@H]([C@H]1C)[C@@]24OO3)[C@H]1O[C@@H]2O[C@]3(C)CC[C@H]4[C@H](C)CC[C@@H]([C@@H]1C)[C@@]24OO3`, the Potency was 0.296 µM (active).
In the case of `C#C[C@]1(O)C=C[C@@H]2[C@@H]3CCC4=CC(=O)CC[C@@H]4[C@H]3CC[C@@]21CC`, the Potency result was “inactive”.
The entry for `NC1CC1c1ccccc1` (stereo not given) is “inactive”; for `CSCC[C@@H](NC(=O)[C@@H](Cc1ccccc1)NC(=O)CNC(=O)CNC(=O)[C@@H](N)Cc1ccc(O)cc1)C(=O)O` it is “inactive”; for `CC(C)N[C@@H]1CCn2c(=O)[nH]c3cccc(c32)[C@@H]1O` it is 7.43 µM (active).
On to `CN[C@@H]1Cc2cccc3[nH]c(=O)n(c23)C1`, for which the Potency result was “inactive”.
The entry for `C[C@](O)(COc1ccc(C#N)cc1)C(=O)Nc1ccc(C#N)c(C(F)(F)F)c1` is “inactive”; for `Oc1ccc2c3c1O[C@H]1c4[nH]c5c(c4C[C@@]4(O)[C@@H](C2)N(CC2CC2)CC[C@]314)C[C@@]1(O)[C@H]2Cc3ccc(O)c4c3[C@@]1(CCN2CC1CC1)[C@H]5O4` it is “inactive”; for `COC1=CC(C)=C[C@@H](C)[C@@H](O)[C@@H](C)CC(C)=CC=C[C@H](OC)[C@H]([C@@H](C)[C@@H](O)[C@H](C)[C@@]2(O)C[C@@H](O)[C@H](C)[C@@H](C(C)C)O2)OC1=O` it is 0.0053 µM (active).
As to `CC1(N2CCC(n3c([C@@H]4CCCNC4)nc4ccccc43)CC2)CCCCCCC1`, the Potency is 10.5 µM (active).
Regarding `CCC(=O)OC1CCC2C3CCC4=CC(=O)CC[C@@]4(C)C3CC[C@]12C` (stereo not given in full), the Potency entry is “inactive”.
For the compound `c1ccc2c(CN3CCNCC3)cccc2c1`, the Potency entry is “inactive”.
The entry for `CCOC(=O)c1c(C(C#N)=CN)c2ccc(Cl)c(Cl)c2n1C` is “inactive”; for `O=c1[nH]c2ccc(Cl)cc2c(N[C@@H]2CN3CCC2CC3)c1-c1nc2ccccc2[nH]1` it is 0.0743 µM (active).
For `O=c1cccc2n1CC1CNC[C@H]2C1`, the Potency entry is “inactive”.
For `COc1cccc2c1[C@]13CCN(CC4CC4)[C@H](C2)[C@]1(OC)CCC(=O)C3`, the Potency entry was “inactive”.
In the case of `O=[N+]([O-])c1ncc[nH]1`, the Potency entry was “inactive”.
As for `COCC1(CO)C(=O)C2CCN1CC2` (stereo not given), the Potency was 2.64 µM (active).
The figure for `O=c1[nH]c2ccccc2n1C1CCN(Cc2ccc(-c3[nH]c4cc5ncnc5cc4nc3-c3ccccc3)cc2)CC1` is 18.7 µM (active).
With `Cc1c(C(=O)Nc2cccc(C(F)(F)F)c2)cc(-c2ccccc2)n1CCCN1CCOCC1`, the Potency is 16.6 µM (active).
As for `CCNC(=O)C[C@@H]1N=C(c2ccc(Cl)cc2)c2cc(OC)ccc2-n2c(C)nnc21`, the Potency was 7.43 µM (active).
On to `N#C[C@H](O[C@@H]1O[C@H](CO[C@@H]2O[C@H](CO)[C@H](O)[C@H](O)[C@H]2O)[C@H](O)[C@H](O)[C@H]1O)c1ccccc1`, for which the Potency is 20.9 µM (active).
On to `O=C1CCC[C@@H]2[C@H]3CCCN4CCC[C@@H](CN12)[C@@H]34`, for which the Potency result was “inactive”.
`CC1=NN=C(c2ccc(N)cc2)c2cc3c(cc2C1)OCO3`: the Potency result was “inactive”.
Turning to `Cc1ccccc1-n1c(Cn2ncc3c(N)ncnc32)nc2cccc(C)c2c1=O`, the Potency is 26.4 µM (active).
Regarding `C[C@]12Cc3cn[nH]c3C[C@@H]1CC[C@@H]1[C@H]2CC[C@@]2(C)[C@H]1CC[C@]2(C)O`, the Potency is 2.96 µM (active).
In the case of `NC1=NC(=O)N2CC12` (stereo not given) it was “inactive”; in that of `CCN(CC)C(=O)c1ccc(C2=CC3(CCNCC3)Oc3cccc(O)c32)cc1`, “inactive”.
Regarding `Cc1[nH]nc2ccc(-c3cncc(OC[C@@H](N)Cc4c[nH]c5ccccc45)c3)cc12`, the Potency was 2.09 µM (active).
For the compound `CC(=Cc1csc(C)n1)[C@@H]1C[C@H]2O[C@]2(C)CCC[C@H](C)[C@@H](O)[C@@H](C)C(=O)C(C)(C)[C@@H](O)CC(=O)O1`, the Potency result was “inactive”.
On to `C1=C2CCCN[C@H]2[C@@H]2C[C@H]1[C@@H]1CCCCN1C2`, for which the Potency result was “inactive”.
Regarding `CC(C)(O)C=CC(=O)[C@](C)(O)[C@H]1[C@H](O)C[C@]2(C)[C@@H]3CC=C4[C@@H](C=C(O)C(=O)C4(C)C)[C@]3(C)C(=O)C[C@@]12C`, the Potency was 0.118 µM (active).
As for `COC(=O)[C@@H](N)CCCN=C(N)N[N+](=O)[O-]`, the Potency entry was “inactive”.
With `Cc1ccccc1-n1c(Cn2cnc3c(N)ncnc32)nc2cccc(C)c2c1=O`, the Potency is 5.26 µM (active).
Take `CN1CCN(c2ccc([N+](=O)[O-])c3no[n+]([O-])c23)CC1`: the Potency is 23.5 µM (active).
The entry for `CN(C)[C@@H]1C(=O)C(C(N)=O)=C(O)[C@@]2(O)C(=O)C3=C(O)c4c(O)cccc4[C@@](C)(O)[C@H]3[C@H](O)[C@@H]12` is “inactive”.
Regarding `CC(C)N(CCNC(=O)CN1CCCC1=O)C(C)C`, the Potency entry was “inactive”.
Turning to `C[C@H]([C@H](O)CCC(C)(C)O)[C@H]1CC[C@@]2(O)C3=CC(=O)[C@@H]4C[C@@H](O)[C@@H](O)C[C@]4(C)[C@@H]3CC[C@]12C`, the Potency entry is “inactive”.
On to `C[C@H]1CCCC=CC2C[C@H](O)C[C@@H]2[C@H](O)C=CC(=O)O1` (stereo not given in full), for which the Potency result is “inactive”.
